The values below come from PubChem BioAssay (NCATS).

Several values for one entry are separate records, joined by “and”; a condition that tells them apart may be missing. Equal entries are not always repeated. Results filed as inconclusive are left out. Unmarked numbers belong to inactive results. Activity calls are given as the source filed them. Calls come from the whole dose curve; as a rule, active = well fitted curve in the direction sought with a large enough effect; inconclusive = small, poorly fitted or top-dose-only effect, or another doubt; inactive = no such curve, though single readings can be large; an effect the other way counts as inactive or inconclusive.

Assay [1] is described as follows: Viability qHTS for spleen associated tyrosine kinase inhibitor (SYKi) naive MV4-11 cells (AID 1963823). Note: nearly all actives have a fitted effect of over 40% in size. Note: potency is the fitted concentration of half-maximal effect. The note with it: MV4-11 AML viability, CellTiter-Glo luminescence, 72 h; series mostly up to 45 µM. Summed up: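 CellTiter-Glo luminescence, 10 min room-temperature incubation, gave viability. Cells: naive MV4-11 (500/well), treated 72 hr at 37 C, 5% CO2.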
A general note: qHTS replaces the single test concentration by a dilution series.

Assay [2] is described as follows: Viability qHTS for spleen associated tyrosine kinase inhibitor (SYKi) drug resistant MV4-11 cells (AID 1963824). Note: nearly all actives have a fitted effect of over 35% in size. Note: potency is the fitted concentration of half-maximal effect. The note with it: SYKi-resistant MV4-11 viability, CellTiter-Glo, 72 h; series mostly up to 45 µM. The essentials: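 SYK-inhibitor-resistant MV4-11 AML cells were seeded at 500 per well onto compound and cultured 72 hours (37 °C, 5% CO2). CellTiter-Glo was then added, and after 10 min at room temperature, luminescence gave viability.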

The nature of assay [3]: Quantitative highthroughput screen to assess conditional lethalithy of NOMO1 cells grown in RPMI1640 with dialyzed fetal bovine serum (RPMI+ds) (AID 1963877).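 For Viability: 100% = DMSO control wells and 0% = empty wells.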 Note: nearly all actives have a fitted effect of over 30% in size. Note: potency is the fitted concentration of half-maximal effect. The note with it: NOMO1 in RPMI+dialyzed FBS viability, ATP luminescence, 48 h; series mostly up to 45.8 µM. Summed up: (§1)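 Each medium arm—HPLM with 10% dialyzed FBS, or RPMI1640 with 5 mM glucose and 10% untreated or dialyzed FBS—was screened against an 11-point, 3-fold compound titration for 48 h at 37 °C, with CellTiter-Glo luminescence as endpoint.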

A short description of assay [4]: Quantitative highthroughput screen to assess conditional lethalithy of NOMO1 cells grown in Human Plasma-Like Medium with dialyzed fetal bovine serum (HPLM+ds) (AID 1963878).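 For Viability: 100% = DMSO wells and 0% = empty wells on each plate.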 Note: nearly all actives have a fitted effect of over 35% in size. Note: potency is the fitted concentration of half-maximal effect. The note with it: NOMO1 AML cells in HPLM+ds, CellTiter-Glo viability, 48 h; series mostly up to 45.8 µM. The essentials:
as §1
For orientation: ATP-based viability assays read luminescence as a measure of living cells.

The nature of assay [5]: Quantitative highthroughput screen to assess conditional lethalithy of SEM cells grown in Human Plasma-Like Medium with dialyzed fetal bovine serum (HPLM+ds) (AID 1963882). Note: nearly all actives have a fitted effect of over 35% in size. Note: potency is the fitted concentration of half-maximal effect. The conditions noted are these: SEM B-ALL cells in HPLM+ds, CellTiter-Glo viability, 48 h; series mostly up to 45.8 µM. Summed up: as §1
The nature of assay [6]: Cellular viability qHTS for adrenocortical cancer (ACC) cell line SW-13 (AID 1963989).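 For activity (max response): cells grown in serum-free medium with ITS supplement; % is set by controls: 0 for no effect and ±100 for the full control effect.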 Note: nearly all actives have a fitted effect of over 65% in size. Note: potency is the fitted concentration of half-maximal effect. The conditions noted are these: SW-13 ACC cells viability, CellTiter-Glo, 48 h; activity (max response): stronger effect = lower value. The essentials: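 IC50 and maximal-response values come from four-parameter logistic fits of titration data. SW-13 cells in serum-free medium received compounds (up to 46 uM final) for 48 h before CellTiter-Glo luminescence.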

Assay [7] can be described thus: Cellular viability qHTS for adrenocortical cancer (ACC) cell line NCI-H295R (AID 1963990). Note: nearly all actives have a fitted effect of over 60% in size. Note: potency is the fitted concentration of half-maximal effect. The note with it: CellTiter-Glo ATP luminescence, 48 h; series mostly up to 46.1 µM. Summed up:
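Adrenocortical carcinoma cells, suspended at 300 000 cells/mL in serum-free DMEM plus ITS, rested overnight before pin transfer of compound. After two days' incubation, ATP-dependent luminescence was recorded and curve-fitted.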

A short description of assay [8]: Quantitative highthroughput screen to assess conditional lethalithy of SEM cells grown in RPMI1640 with unreated serum (RPMI+s) (AID 1963883).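 For Viability: 100% = DMSO wells and 0% = empty wells without cells.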 Note: nearly all actives have a fitted effect of over 35% in size. Note: potency is the fitted concentration of half-maximal effect. The note with it: SEM B-ALL cells, CellTiter-Glo viability, 48 h; series mostly up to 45.8 µM. The essentials:
as §1

Assay [9] can be described thus: Quantitative highthroughput screen to assess conditional lethalithy of SEM cells grown in RPMI1640 with dialyzed fetal bovine serum (RPMI+ds) (AID 1963884).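 For Viability: 100% = DMSO control wells and 0% = empty wells without cells.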 Note: nearly all actives have a fitted effect of over 35% in size. Note: potency is the fitted concentration of half-maximal effect. The note with it: SEM B-ALL cells, RPMI+dialyzed FBS, CellTiter-Glo viability, 48 h; series mostly up to 45.8 µM. Summed up: as §1
Assay [10] can be described thus: Quantitative highthroughput screen to assess conditional lethalithy of P12 Ichikawa cells grown in RPMI1640 with dialyzed fetal bovine serum (RPMI+ds) (AID 1963880). The note with it: ATP luminescence, 48 h; Potency: P12-Ichikawa viability; series mostly up to 45.8 µM. Summed up:
as §1

Assay [11] can be described thus: Quantitative highthroughput screen to assess conditional lethalithy of P12 Ichikawa cells grown in RPMI1640 with untreated serum (RPMI+s) (AID 1963881). The conditions noted are these: ATP luminescence, 48 h; Potency: viability; series mostly up to 45.8 µM. Summed up:
as §1

Assay [12] is described as follows: Quantitative highthroughput screen to assess conditional lethalithy of P12 Ichikawa cells grown in Human Plasma-Like Medium with dialyzed fetal bovine serum (HPLM+ds) (AID 1963879). Note: nearly all actives have a fitted effect of over 35% in size. The note with it: ATP luminescence, 48 h; Potency: viability; series mostly up to 45.8 µM. Summed up: as §1

As to `C=CC(=O)Nc1cccc(Oc2nc(Nc3ccc(N4CCN(C)CC4)cc3)ncc2Cl)c1`, the Potency is 206 nM (active) in [1]; 517 nM (active) and 525 nM (active) in [2]; 5900 nM (active) in assay [3]; 2350 nM (active) in assay [5]; 1260 nM (active) in assay [6]; 2510 nM (active) in assay [7]. In addition, the Potency entry in [4] was “inactive”.
As for `O=C(Nc1cn[nH]c1-c1nc2ccc(CN3CCOCC3)cc2[nH]1)NC1CC1`, the Potency is 25.9 nM (active) in assay [1]; 73.1 nM (active) and 51.7 nM (active) and 132 nM (active) in assay [2]; 18700 nM (active) in [3]; 14800 nM (active) in [4]; 83.3 nM (active) in assay [5]; 41.8 nM (active) in assay [8]. The Potency in assay [9] was 33.2 nM (active); in assay [6], 3160 nM (active); in [7], 20000 nM (active).
For `Cc1noc(NS(=O)(=O)c2ccc(N)cc2)c1C`, the Potency result in assay [1], in assay [2], in assay [3], in assay [4], in assay [10] and in assay [11] was “inactive” in each case. In addition, the Potency entry in assay [5], in assay [8] and in assay [9] was “inactive” each time. The activity (max response) in assay [6] was -8.37%.
On to `C[C@]12C=CC(=O)C=C1CC[C@@H]1[C@@H]2C(=O)C[C@@]2(C)[C@H]1CC[C@]2(O)C(=O)CO`, for which the Potency result in [1], in assay [2], in [3], in assay [4], in [12] and in assay [11] was “inactive” in each case. Besides, the Potency result in [5], in [8], in [9] and in assay [7] was “inactive” in each case. The activity (max response) in assay [6] was -14.6% and 1.01%.
Turning to `CNC(=O)c1cc(Oc2ccc(NC(=O)Nc3ccc(Cl)c(C(F)(F)F)c3)c(F)c2)ccn1`, the Potency in assay [1] is 296 nM (active); in assay [2], 291 nM (active) and 590 nM (active); in assay [4], 3320 nM (active); in [8] it was 372 nM (active); in assay [9], 332 nM (active); in assay [6] it was 3980 nM (active). The Potency in assay [7] is 7080 nM (active). In addition, the Potency result in assay [3] and in [10] was “inactive” throughout.
Consider `COc1ncc(-c2ccc3c(Nc4cc(Oc5cc(F)cc(F)c5)cc(C(=O)O)c4)c(S(=O)(=O)NC4CC4)cnc3c2)c(OC)n1`, for which the Potency entry in assay [1], in assay [2], in assay [3], in assay [4], in [12] and in assay [10] was “inactive” each time. Besides, the Potency result in assay [11], in assay [5], in assay [8], in [9] and in assay [7] was “inactive” in each case.
`CC(C)C[C@@H](N)[C@H](O)C(=O)N[C@H](C(=O)N[C@H](C(=O)N[C@@H](CC(=O)O)C(=O)O)C(C)C)C(C)C`: the Potency result in [1], in [2], in assay [3], in assay [4], in assay [12] and in assay [10] was “inactive” throughout. Moreover, the Potency result in assay [11] and in [8] was “inactive” throughout. Also, the activity (max response) in assay [6] was -8.42%.
As to `CCCCc1oc2ccccc2c1C(=O)c1cc(I)c(OCCN(CC)CC)c(I)c1`, the Potency in assay [1] is 18.8 µM (active) and 16.6 µM (active); in assay [2] it was 23.7 µM (active) and 18.6 µM (active); in assay [3], 20900 nM (active); in assay [6], 31600 nM (active); in assay [7] it was 22400 nM (active). In addition, the Potency result in assay [12], in assay [10], in [11], in assay [5], in assay [8] and in assay [9] was “inactive” each time.
